# This is one part of a sample in which the strongest signals are shown more often than they occur.
# How the values were obtained:
# Assay in all cases: glycan array binding signal (z-score within array); higher = stronger binding
# Conditions in all cases: glycan notation: IUPAC condensed, linker removed
# [1] = target: Gal3S(b1-4)GlcNAc
# Procedure, shortened: (§1)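 Glycan array data came from 3228 arrays in the Consortium for Functional Glycomics database, and only arrays with an available protein sequence were kept. Glycan names were put into IUPAC-condensed notation, and columns mapping to the same glycan were averaged. The binding signal is a within-array Z-score, averaged across arrays of one protein sequence run at different concentrations or buffers and across linkers. A negative Z-score can be read as non-binding.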
# [2] = target: Gal3S(b1-4)[Fuc(a1-3)]Glc6S
# Procedure, shortened: as §1
# [3] = target: Gal4S(b1-4)GlcNAc
# Procedure, shortened: as §1
# [4] = target: Gal6S(b1-4)Glc6S
# Procedure, shortened: as §1
# [5] = target: GalNAc(b1-3)Gal
# Procedure, shortened: as §1
# [6] = target: GalNAc(b1-3)Gal(a1-4)Gal(b1-4)GlcNAc(b1-3)Gal(b1-4)Glc
# Procedure, shortened: as §1
# [7] = target: GalNAc3S(b1-4)GlcNAc3S
# Procedure, shortened: as §1
# [8] = target: GalNAc4S6S(b1-4)GlcNAc
# Procedure, shortened: as §1
# [9] = target: Glc(a1-6)Glc(a1-6)Glc
# Procedure, shortened: as §1
# [10] = target: GlcA(b1-3)GlcNAc
# Procedure, shortened: as §1
# [11] = target: GlcNAc(b1-2)[GlcNAc(b1-4)]Man(a1-3)[GlcNAc(b1-4)][GlcNAc(b1-2)[GlcNAc(b1-6)]Man(a1-6)]Man(b1-4)GlcNAc(b1-4)[Fuc(a1-6)]GlcNAc
# Procedure, shortened: as §1
# [12] = target: GlcNAc(b1-3)Gal(b1-4)GlcNAc
# Procedure, shortened: as §1
# [13] = target: GlcNAc(b1-3)Gal(b1-4)GlcNAc(b1-3)Gal(b1-4)GlcNAc(b1-2)Man(a1-3)[GlcNAc(b1-3)Gal(b1-4)GlcNAc(b1-3)Gal(b1-4)GlcNAc(b1-2)Man(a1-6)]Man(b1-4)GlcNAc(b1-4)[Fuc(a1-6)]GlcNAc
# Procedure, shortened: as §1
# [14] = target: Man(a1-2)Man(a1-3)Man
# Procedure, shortened: as §1
# [15] = target: Neu5Ac(a2-3)Gal(b1-4)GlcNAc
# Procedure, shortened: as §1
# [16] = target: Neu5Ac(a2-3)Gal(b1-4)GlcNAc(b1-2)[Neu5Ac(a2-3)Gal(b1-4)GlcNAc(b1-6)]Man(a1-6)[Neu5Ac(a2-3)Gal(b1-4)GlcNAc(b1-2)Man(a1-3)]Man(b1-4)GlcNAc(b1-4)GlcNAc
# Procedure, shortened: as §1
# [17] = target: Neu5Ac(a2-3)Gal(b1-4)GlcNAc(b1-2)[Neu5Ac(a2-3)Gal(b1-4)GlcNAc(b1-6)]Man(a1-6)[Neu5Ac(a2-3)Gal(b1-4)GlcNAc(b1-2)Man(a1-3)][GlcNAc(b1-4)]Man(b1-4)GlcNAc(b1-4)GlcNAc
# Procedure, shortened: as §1
# [18] = target: Neu5Ac(a2-3)Gal(b1-4)GlcNAc(b1-3)Gal(b1-4)GlcNAc(b1-2)Man(a1-3)[Neu5Ac(a2-3)Gal(b1-4)GlcNAc(b1-3)Gal(b1-4)GlcNAc(b1-2)Man(a1-6)]Man(b1-4)GlcNAc(b1-4)GlcNAc
# Procedure, shortened: as §1
# [19] = target: Neu5Ac(a2-3)Gal(b1-4)GlcNAc(b1-6)GalNAc
# Procedure, shortened: as §1
# [20] = target: Neu5Ac(a2-3)Gal(b1-4)[Fuc(a1-3)]GlcNAc(b1-6)[Gal(b1-3)]GalNAc
# Procedure, shortened: as §1
# [21] = target: Neu5Ac(a2-3)[Neu5Ac(a2-6)]GalNAc
# Procedure, shortened: as §1
# [22] = target: Neu5Ac(a2-6)Gal(b1-4)Glc
# Procedure, shortened: as §1
# [23] = target: Neu5Ac(a2-6)Gal(b1-4)GlcNAc(b1-2)Man(a1-3)[GlcNAc(b1-4)][Neu5Ac(a2-6)Gal(b1-4)GlcNAc(b1-2)Man(a1-6)]Man(b1-4)GlcNAc(b1-4)GlcNAc
# Procedure, shortened: as §1
# [24] = target: Neu5Ac(a2-6)Gal(b1-4)GlcNAc(b1-2)Man(a1-3)[Neu5Ac(a2-6)Gal(b1-4)GlcNAc(b1-2)Man(a1-6)]Man(b1-4)GlcNAc(b1-4)GlcNAc
# Procedure, shortened: as §1
# [25] = target: Neu5Ac(a2-6)Gal(b1-4)GlcNAc(b1-2)Man(a1-6)Man(b1-4)GlcNAc(b1-4)GlcNAc
# Procedure, shortened: as §1
# [26] = target: Neu5Ac(a2-6)Gal(b1-4)GlcNAc(b1-2)Man(a1-6)[Gal(b1-4)GlcNAc(b1-2)Man(a1-3)]Man(b1-4)GlcNAc(b1-4)GlcNAc
# Procedure, shortened: as §1
# [27] = target: Neu5Ac(a2-6)Gal(b1-4)GlcNAc(b1-2)Man(a1-6)[GlcNAc(b1-2)Man(a1-3)]Man(b1-4)GlcNAc(b1-4)GlcNAc
# Procedure, shortened: as §1
# [28] = target: Neu5Ac(a2-6)Gal(b1-4)GlcNAc(b1-3)Gal(b1-4)GlcNAc(b1-6)[Gal(b1-3)]GalNAc
# Procedure, shortened: as §1
# [29] = target: Neu5Ac(a2-6)GlcNAc(b1-4)GlcNAc(b1-4)GlcNAc
# Procedure, shortened: as §1
# [30] = target: Neu5Ac(a2-8)Neu5Ac(a2-3)Gal(b1-4)GlcNAc
# Procedure, shortened: as §1
# [31] = target: Neu5Ac(a2-8)Neu5Ac(a2-3)[GalNAc(b1-4)]Gal(b1-4)Glc
# Procedure, shortened: as §1
# [32] = target: Neu5Gc(a2-3)Gal(b1-4)GlcNAc(b1-3)Gal(b1-4)GlcNAc(b1-2)Man(a1-3)[Neu5Gc(a2-3)Gal(b1-4)GlcNAc(b1-3)Gal(b1-4)GlcNAc(b1-2)Man(a1-6)]Man(b1-4)GlcNAc(b1-4)GlcNAc
# Procedure, shortened: as §1
binder,measurement,setting,value
FimA-N2 (Actinomyces oris) (protein) MHHHHHHSSGVDLGTENLYFQSNAWIYDVNVYPKNEAIDVDKTIQAQKLNGYGVGSLIKFPVESTAPTLDAKSFYKYFQLKDTLDERLSEVTATDVSLEGTPLQPTDYKVETKQQTVTVTFTAEGLKKIKAAPGKKVSAVFQGKVTKAGNGAITNRAQVISDTLYAEQPPTPETPPTDPENPPTSDEVISRWGDLSIKKVDTHQQGQTKA,glycan array binding signal (z-score),[1],2.69
same,glycan array binding signal (z-score),[2],3.08
same,glycan array binding signal (z-score),[3],3.9
same,glycan array binding signal (z-score),[4],-0.257
same,glycan array binding signal (z-score),[5],2.41
same,glycan array binding signal (z-score),[6],1.53
same,glycan array binding signal (z-score),[7],0.248
same,glycan array binding signal (z-score),[8],-0.331
same,glycan array binding signal (z-score),[9],-0.88
same,glycan array binding signal (z-score),[10],0.654
same,glycan array binding signal (z-score),[11],-0.355
same,glycan array binding signal (z-score),[12],0.299
same,glycan array binding signal (z-score),[13],-0.07
same,glycan array binding signal (z-score),[14],0.075
same,glycan array binding signal (z-score),[15],-0.301
same,glycan array binding signal (z-score),[16],-0.853
same,glycan array binding signal (z-score),[17],-0.874
same,glycan array binding signal (z-score),[18],-0.355
same,glycan array binding signal (z-score),[19],1.38
same,glycan array binding signal (z-score),[20],1.73
same,glycan array binding signal (z-score),[21],-1.07
same,glycan array binding signal (z-score),[22],0.148
same,glycan array binding signal (z-score),[23],-1.7
same,glycan array binding signal (z-score),[24],0.297
same,glycan array binding signal (z-score),[25],-0.759
same,glycan array binding signal (z-score),[26],-1.01
same,glycan array binding signal (z-score),[27],0.589
same,glycan array binding signal (z-score),[28],-0.597
same,glycan array binding signal (z-score),[29],0.675
same,glycan array binding signal (z-score),[30],-0.815
same,glycan array binding signal (z-score),[31],-1.37
same,glycan array binding signal (z-score),[32],-0.144

# — the supplement of paper PMC8728848
